In article PMC8384837, “Expanding the binding specificity for RNA recognition by a PUF domain”:

What was measured:
Assay in all cases: yeast three-hybrid, YBZ-1, SC-Leu-His + 0.5 mM 3-AT, 4 days
Details in all cases: tags: N-Gal4 AD-HA kept; label: inside an RPR1-promoter hybrid RNA with tandem MS2 sites; ssRNA
PUM1 PUF domain R8-WYR = PUM1 PUF domain R8-WYR (Homo sapiens, UniProt Q14671 828-1176, N1122W;Q1126R)
Summary of the method: (§1)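 Sequencing with Illumina followed PCR amplification of the repeat regions from transformants grown four days on SC-Leu (input) or SC-Leu-His + 0.5 mM 3-AT (selection). The transformants were strain YBZ-1 with a LexA–MS2 coat fusion and a HIS3 reporter, carrying Pumilio-1 PUF domain libraries and matching RNA elements. The interaction score is the log change in variant frequency from input to selection, computed in log2 with a pseudocount of 1 for absent variants.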

PUM1 PUF domain R5-GRC = PUM1 PUF domain R5-GRC (Homo sapiens, UniProt Q14671 828-1176, C1007G;Q1011C)
Summary of the method: as §1

PUM1 PUF domain R2-RTS = PUM1 PUF domain R2-RTS (Homo sapiens, UniProt Q14671 828-1176, N899R;Y900T;Q903S)
Summary of the method: as §1

PUM1 PUF domain R3-GPQ = PUM1 PUF domain R3-GPQ (Homo sapiens, UniProt Q14671 828-1176, C935G;R936P)
Summary of the method: as §1

PUM1 PUF domain R3-EFS = PUM1 PUF domain R3-EFS (Homo sapiens, UniProt Q14671 828-1176, C935E;R936F;Q939S)
Summary of the method: as §1

PUM1 PUF domain R1-SPK = PUM1 PUF domain R1-SPK (Homo sapiens, UniProt Q14671 828-1176, R864P;Q867K)
Summary of the method: as §1

PUM1 PUF domain R5-IFM = PUM1 PUF domain R5-IFM (Homo sapiens, UniProt Q14671 828-1176, C1007I;R1008F;Q1011M)
Summary of the method: as §1

PUM1 PUF domain R5-RQM = PUM1 PUF domain R5-RQM (Homo sapiens, UniProt Q14671 828-1176, C1007R;R1008Q;Q1011M)
Summary of the method: as §1

PUM1 PUF domain R6-CYE = molecular target: T1, PUM1 PUF domain R6-CYE (Homo sapiens, UniProt Q14671 828-1176, N1043C;Q1047E)
T1 sequence: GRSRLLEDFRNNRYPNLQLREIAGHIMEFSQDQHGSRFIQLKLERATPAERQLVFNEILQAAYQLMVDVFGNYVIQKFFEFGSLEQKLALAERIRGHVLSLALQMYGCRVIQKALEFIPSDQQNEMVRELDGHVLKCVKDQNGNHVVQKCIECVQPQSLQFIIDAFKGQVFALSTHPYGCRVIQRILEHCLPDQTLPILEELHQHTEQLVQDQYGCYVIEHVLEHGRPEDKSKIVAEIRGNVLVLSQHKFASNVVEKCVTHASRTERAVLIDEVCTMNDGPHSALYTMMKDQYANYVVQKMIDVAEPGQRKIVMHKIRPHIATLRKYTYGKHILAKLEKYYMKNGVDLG
Summary of the method: as §1

PUM1 PUF domain R5-NTR = PUM1 PUF domain R5-NTR (Homo sapiens, UniProt Q14671 828-1176, C1007N;R1008T;Q1011R)
Summary of the method: as §1

GGCUAGAACUAGUGGAUCCCCCGGCGCCCGGCGGCUCGAGCCCGGGUAAGCGUAAAUAGUCUGCAUGCCGCCGGGCGCCAUGCCUGCAGGUCGACUCUAGAAAACAUG
binding signal (PUM1 PUF domain R8-WYR): 4.97 log2 enrichment (interaction score)

GGCUAGAACUAGUGGAUCCCCCGGCGCCCGGCGGCUCGAGCCCGGGUAAGUGUGAAUAGUCUGCAUGCCGCCGGGCGCCAUGCCUGCAGGUCGACUCUAGAAAACAUG
binding signal (PUM1 PUF domain R5-GRC): 1.57 log2 enrichment (interaction score)

GGCUAGAACUAGUGGAUCCCCCGGCGCCCGGCGGCUCGAGCCCGGGUAAGUGUAAAGAGUCUGCAUGCCGCCGGGCGCCAUGCCUGCAGGUCGACUCUAGAAAACAUG
binding signal (PUM1 PUF domain R2-RTS): 3.27 log2 enrichment (interaction score)

GGCUAGAACUAGUGGAUCCCCCGGCGCCCGGCGGCUCGAGCCCGGGUAAGUGUAAGUAGUCUGCAUGCCGCCGGGCGCCAUGCCUGCAGGUCGACUCUAGAAAACAUG
binding signal (PUM1 PUF domain R3-GPQ): 3.73 log2 enrichment (interaction score)
binding signal (PUM1 PUF domain R3-EFS): 3.82 log2 enrichment (interaction score)

GGCUAGAACUAGUGGAUCCCCCGGCGCCCGGCGGCUCGAGCCCGGGUAAGUGUAAAUCGUCUGCAUGCCGCCGGGCGCCAUGCCUGCAGGUCGACUCUAGAAAACAUG
binding signal (PUM1 PUF domain R1-SPK): 2.31 log2 enrichment (interaction score)

GGCUAGAACUAGUGGAUCCCCCGGCGCCCGGCGGCUCGAGCCCGGGUAAGUGUAAAUAGUCUGCAUGCCGCCGGGCGCCAUGCCUGCAGGUCGACUCUAGAAAACAUG
binding signal (PUM1 PUF domain R5-GRC): 4.07 log2 enrichment (interaction score)
binding signal (PUM1 PUF domain R5-IFM): 2.52 log2 enrichment (interaction score)
binding signal (PUM1 PUF domain R8-WYR): 4.75 log2 enrichment (interaction score)
binding signal (PUM1 PUF domain R3-GPQ): 4.19 log2 enrichment (interaction score)
binding signal (PUM1 PUF domain R5-RQM): 2.06 log2 enrichment (interaction score)
binding signal (PUM1 PUF domain R3-EFS): 2.99 log2 enrichment (interaction score)

GGCUAGAACUAGUGGAUCCCCCGGCGCCCGGCGGCUCGAGCCCGGGUAAGUGGAAAUAGUCUGCAUGCCGCCGGGCGCCAUGCCUGCAGGUCGACUCUAGAAAACAUG
binding signal (PUM1 PUF domain R6-CYE): 2.53 log2 enrichment (interaction score)

GGCUAGAACUAGUGGAUCCCCCGGCGCCCGGCGGCUCGAGCCCGGGUAAGUGUCAAUAGUCUGCAUGCCGCCGGGCGCCAUGCCUGCAGGUCGACUCUAGAAAACAUG
binding signal (PUM1 PUF domain R5-GRC): 0.62 log2 enrichment (interaction score)
binding signal (PUM1 PUF domain R5-NTR): 5.46 log2 enrichment (interaction score)
binding signal (PUM1 PUF domain R5-RQM): 4.46 log2 enrichment (interaction score)

GGCUAGAACUAGUGGAUCCCCCGGCGCCCGGCGGCUCGAGCCCGGGUAAGUGUAAUUAGUCUGCAUGCCGCCGGGCGCCAUGCCUGCAGGUCGACUCUAGAAAACAUG
binding signal (PUM1 PUF domain R3-GPQ): 1.42 log2 enrichment (interaction score)
binding signal (PUM1 PUF domain R3-EFS): 4.44 log2 enrichment (interaction score)

GGCUAGAACUAGUGGAUCCCCCGGCGCCCGGCGGCUCGAGCCCGGGUAAGUGUUAAUAGUCUGCAUGCCGCCGGGCGCCAUGCCUGCAGGUCGACUCUAGAAAACAUG
binding signal (PUM1 PUF domain R5-GRC): 4.6 log2 enrichment (interaction score)
